This is a sample that favours compounds with a hit; in the whole collection about 19% have one here.
DT40 TDP1 CPT = DT40-hTDP1 cell growth loss with CPT; chicken DT40 Tdp1-/-;hTDP1 cells + 20 nM CPT, ATP luminescence, 48 h; Potency, µM (titrated, usually from 46.2 µM), most hits filed as inhibitors; hit rate 12% among 420,000; AID 686979; further: nearly all actives have a fitted effect of over 55% in size
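Chicken DT40 Tdp1-/- cells stably complemented with human TDP1 were seeded at 400 cells/well in medium containing 20 nM camptothecin, exposed to pin-transferred compounds, and grown at 37 °C for at least 48 hr. Viability was read as ATP luminescence.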
IL1B secr inh = blocks inflammasome-driven IL-1 beta release | activity change, % at 57.5 µM | AID 743279 | THP-1 LPS/ATP IL-1B secretion, AlphaLISA, 16 h; active compounds read low | hit rate 4.7% among 360,000; in the data active means activity change below about -50%; inconclusive means mostly about -30% to -49%
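Secreted IL-1B measured by AlphaLISA bead assay after 16 h compound exposure of THP-1 cells; compounds (final up to 57.5 uM) added 1 h before LPS (250 ng/mL) and ATP (1.25 mM) stimulation; lower signal means less secretion.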
DT40 TDP1 no CPT = qHTS for Inhibitors of human tyrosyl-DNA phosphodiesterase 1 (TDP1): qHTS in cells in absence of CPT. DT40 Tdp1-/- hTDP1 cells, no CPT, ATP luminescence, 48 h. Potency, µM (top dose mostly 46.2 µM), hits mostly inhibitors. hit rate 15% among 420,000; further: nearly all actives have a fitted effect of over 55% in size
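A cellular qHTS used chicken DT40 cells lacking endogenous Tdp1 but carrying stably transfected human TDP1. Compounds were applied without camptothecin, and cell growth kinetics were judged by ATP-dependent luminescence after ≥48 hr.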
HT1080 IDH1KD tx = kills HT-1080 cells with IDH1 knockdown; Potency, µM (titrated, usually from 46.1 µM), hits mostly cytotoxic; AID 686971; hit rate 2% among 360,000; HT-1080 IDH1 knockdown viability, ATP luminescence, 48 h
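After a 2 h attachment period, IDH1KD HT-1080 cells took pin-transferred compound for 48 h at 37 °C; ATP-based luminescence after 10 min room-temperature reagent incubation reported viability.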
HT1080NT lethal = kills 2HG-producing HT-1080-NT fibrosarcoma cells. Potency, µM (doses to about 46.1 µM), usual class: cytotoxic. hit rate 1.6% among 360,000. HT-1080-NT fibrosarcoma viability, CellTiter-Glo ATP luminescence, 48 h. AID 686970;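 further: NT is the 2HG producing partner of a matched IDH1 knockdown line; nearly all actives have a fitted effect of over 55% in size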
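HT-1080-NT; 750 cells/well; 5% FBS RPMI; 48 h compound, 37 degrees C; CellTiter-Glo luminescence; curve fitting and curve-class assignment.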
Of the large screens only hits and unclear results are named; the others gave an inactive call. Unless noted, the call rests on the fitted dose curve; in most records, active means well fitted curve in the direction sought with a large enough effect; inconclusive means small, poorly fitted or top-dose-only effect, or another doubt; inactive means no such curve, though single readings can be large; an effect the other way counts as inactive or inconclusive.

COc1ccc(C(=O)Oc2ccc(F)cc2C(=O)/C=C/c2ccc(OC)c(OC)c2)cc1	DT40 TDP1 CPT 14.6µM, DT40 TDP1 no CPT 13µM, HT1080 IDH1KD tx inconclusive, HT1080NT lethal inconclusive
CCc1ccccc1NC(=O)C1CCN(S(=O)(=O)c2ccc3[nH]c(=O)ccc3c2)CC1	none (no result: IL1B secr inh, HT1080 IDH1KD tx, HT1080NT lethal)
Cc1cc(C)c2sc(NNC(=O)c3ccc(S(=O)(=O)N4CCc5ccccc5C4)cc3)nc2c1	DT40 TDP1 CPT 3.3µM, DT40 TDP1 no CPT 2.6µM, HT1080 IDH1KD tx inconclusive, HT1080NT lethal inconclusive
CCOC(=O)c1ccc(NC2OC(=O)c3ccccc32)cc1 (stereo not given)	HT1080 IDH1KD tx inconclusive
Cc1c(C(=O)NCc2cccc(Br)c2)oc2ccc3c(c12)C(=O)CC(C)(C)O3	DT40 TDP1 CPT inconclusive, DT40 TDP1 no CPT 15µM (no result: IL1B secr inh, HT1080 IDH1KD tx, HT1080NT lethal)
Cc1cc(C)nc(SCc2nnc(SCC(=O)Nc3nc(-c4ccccc4)cs3)n2-c2ccccc2)n1	DT40 TDP1 CPT inconclusive, DT40 TDP1 no CPT 18µM
COc1ccc(OC)c(S(=O)(=O)N/N=C\c2cn(CC(N)=O)c3ccccc23)c1	DT40 TDP1 CPT 13µM, DT40 TDP1 no CPT inconclusive, HT1080 IDH1KD tx inconclusive
Cc1ccc(CNC(=O)[C@H](C)[C@H]2C[C@]2(C)[C@H](NC(=O)OCc2ccccc2)c2ccccc2)o1	DT40 TDP1 CPT inconclusive, DT40 TDP1 no CPT 16µM
CCn1c(N2CCN(S(=O)(=O)c3ccccc3)CC2)nc2ccccc21	DT40 TDP1 CPT inconclusive, DT40 TDP1 no CPT 18µM
CCN(CC)C(=O)CSc1nc2cc3c(cc2c(=O)n1Cc1ccc(C(=O)NCCc2ccc(OC)c(OC)c2)cc1)OCO3	DT40 TDP1 CPT 13µM, DT40 TDP1 no CPT 21µM (no result: IL1B secr inh, HT1080 IDH1KD tx, HT1080NT lethal)
CC(C)(C)Cc1c(-c2ccc(F)cc2)nc2ccc(Br)cn12	DT40 TDP1 CPT inconclusive, DT40 TDP1 no CPT 16µM
COCCCNC(=O)CCc1c(C)nc2c(c(C)nn2-c2ccccc2)c1C	none
C[C@H]1CN=C(N(C)C)N1CCC1CCCCC1	DT40 TDP1 CPT inconclusive, DT40 TDP1 no CPT 16µM
Cc1ccc(-c2nc(CS(=O)CC(=O)NCc3ccccc3)c(C)o2)cc1 (stereo not given)	none
Cc1ccc(CN2CCN(CCCn3cccn3)CC2CCO)cc1 (stereo not given)	DT40 TDP1 no CPT inconclusive
CCOC(=O)c1ccccc1NC(=O)CN(c1cccc(C)c1C)S(=O)(=O)c1ccccc1	DT40 TDP1 CPT 7.31µM, DT40 TDP1 no CPT 5.8µM (no result: IL1B secr inh, HT1080 IDH1KD tx, HT1080NT lethal)
Cc1nn(C(=O)c2ccc(Cl)cc2)c(C)c1S(=O)(=O)N1CCCCCC1	none (no result: IL1B secr inh, HT1080 IDH1KD tx, HT1080NT lethal)
O=C(/C=C/Nc1cccc(C(F)(F)F)c1)c1ccc(Oc2ncccn2)cc1	DT40 TDP1 CPT inconclusive, DT40 TDP1 no CPT 23µM
Cc1ccc(C(O)c2ccc(-n3ccnc3)cc2)cc1 (stereo not given)	DT40 TDP1 CPT inconclusive, DT40 TDP1 no CPT 15µM
CC1=CC(C)(C)N(C(=O)CNC2CCCC2)c2cc(C)ccc21	DT40 TDP1 CPT inconclusive, DT40 TDP1 no CPT 25.9µM
C[C@H](O)[C@@H]1C(=O)N2CCc3c([nH]c4ccccc34)[C@@H]2C[C@@H]1N(C)Cc1ccc2c(c1)OCO2	DT40 TDP1 CPT inconclusive, DT40 TDP1 no CPT 16µM
ClCc1nnc(-c2ccccc2)o1	DT40 TDP1 CPT inconclusive, IL1B secr inh -87.8, DT40 TDP1 no CPT 25.9µM
C[C@@H](C(=O)NCc1ccccn1)[C@@H]1C[C@@]1(C)[C@@H](NC(=O)OCc1ccccc1)c1ccccc1	DT40 TDP1 CPT 23µM, DT40 TDP1 no CPT 13µM
COc1ccc(OC)c(C(C)NC(=O)Nc2cccc(C(C)=O)c2)c1 (stereo not given)	none
O=C1CN(C(=O)COc2ccc(Cl)cc2Cl)C(c2ccccc2)c2cc(F)ccc2N1 (stereo not given)	DT40 TDP1 CPT 16µM, DT40 TDP1 no CPT inconclusive (no result: IL1B secr inh, HT1080 IDH1KD tx, HT1080NT lethal)
CC(C)Cn1c(SCc2cccc(F)c2)nc2ccsc2c1=O	DT40 TDP1 CPT 15µM, DT40 TDP1 no CPT 29µM (no result: IL1B secr inh, HT1080 IDH1KD tx, HT1080NT lethal)

Bioassay records from PubChem BioAssay.
